According to ChEMBL document CHEMBL1961873, “Compounds: GSK PKIS; Assays: Nanosyn kinase panel” (2012):

Molecular target: Tyrosine-protein kinase receptor UFO (Homo sapiens) (UniProt P30530)
Details: at 1 µM

Tyrosine-protein kinase receptor UFO (Homo sapiens), sequence (P30530 whole entry): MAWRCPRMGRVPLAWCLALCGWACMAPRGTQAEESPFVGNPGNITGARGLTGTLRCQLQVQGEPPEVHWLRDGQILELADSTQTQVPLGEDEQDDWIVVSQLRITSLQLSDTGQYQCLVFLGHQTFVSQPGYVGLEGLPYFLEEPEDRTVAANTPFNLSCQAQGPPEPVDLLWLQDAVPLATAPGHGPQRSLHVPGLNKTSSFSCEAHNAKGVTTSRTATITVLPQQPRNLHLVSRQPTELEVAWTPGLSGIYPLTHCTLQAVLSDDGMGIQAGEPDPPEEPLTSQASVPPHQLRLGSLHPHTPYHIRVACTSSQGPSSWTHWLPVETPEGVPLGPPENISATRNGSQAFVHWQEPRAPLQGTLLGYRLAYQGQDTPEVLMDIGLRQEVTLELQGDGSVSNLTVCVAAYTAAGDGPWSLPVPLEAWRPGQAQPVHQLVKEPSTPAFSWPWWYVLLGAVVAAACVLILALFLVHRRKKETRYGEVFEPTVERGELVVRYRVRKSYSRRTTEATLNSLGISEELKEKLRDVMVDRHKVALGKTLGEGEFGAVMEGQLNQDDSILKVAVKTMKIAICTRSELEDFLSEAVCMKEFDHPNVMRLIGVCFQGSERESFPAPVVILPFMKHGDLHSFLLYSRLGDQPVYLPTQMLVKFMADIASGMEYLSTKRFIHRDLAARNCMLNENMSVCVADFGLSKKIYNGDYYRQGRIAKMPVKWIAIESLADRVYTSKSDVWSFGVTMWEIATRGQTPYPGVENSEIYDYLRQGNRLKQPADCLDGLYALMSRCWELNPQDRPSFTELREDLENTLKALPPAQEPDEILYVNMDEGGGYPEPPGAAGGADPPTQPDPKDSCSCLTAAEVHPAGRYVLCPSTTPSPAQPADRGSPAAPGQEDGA

| SMILES | inhibition [%] |
| --- | --- |
| Nc1ccc(C#Cc2cncnc2Nc2ccc(OCc3cccc(F)c3)c(Cl)c2)cc1 | -3.04 |
| O=S(=O)(CCOCc1ccc(-c2ccc3ncnc(Nc4ccc(OCc5cccc(F)c5)c(Cl)c4)c3c2)o1)c1ccccc1 | 1.46 |
| Nc1nccc(C#Cc2cncnc2Nc2ccc(OCc3cccc(F)c3)c(Cl)c2)n1 | 1.72 |
| ON=C1CCc2cc(-c3nc(C4CCNCC4)[nH]c3-c3ccncc3)ccc21 | 2.54 |
| Cc1cc(O)cc(C)c1/C=C/c1cncc(C(=O)N(C)C)c1 | 3.27 |
| CCn1c(-c2nonc2N)nc2c(C#CC(C)(C)O)nc(OCCNC)cc21 | -6.1 |
| Cc1cc(-c2ccccn2)cc(C)c1/C=C/c1cncc(-c2nn[nH]n2)c1 | -1.94 |
| NS(=O)(=O)c1ccc(-c2cc3ccncc3cc2OCc2ccccc2)cc1 | -1.13 |
| CS(=O)(=O)Nc1cccc(-c2ccc3c(NC(=O)C4CC4)n[nH]c3c2)c1 | 1.68 |
| O=C(Nc1ccc(Oc2ccc3[nH]c(NC(=O)c4ccco4)nc3c2)cc1)Nc1cc(C(F)(F)F)ccc1F | 60.5 |
| COc1ccc2ncnc(Nc3ccc(OCc4ccccc4)cc3)c2c1 | -5.04 |
| COC(=O)c1cncc(/C=C/c2c(C)cc(O)cc2C)c1 | -5.3 |
| Cc1ccc(C(=O)NC2CC2)cc1-c1ccc2[nH]ncc2c1 | 6.55 |
| COc1cc2ncnc(Nc3ccc4c(cnn4Cc4ccccc4)c3)c2cc1OC | -3.18 |
| Cc1ccc2c(c1)/C(=N/Nc1ccc(S(N)(=O)=O)cc1)C(=O)N2 | 2.86 |
| CN(C)CCCn1c(-c2nonc2N)nc2cnccc21 | -8.31 |
| CCCN1CCCC(c2ccc(Nc3nc(Nc4cc(F)ccc4C(N)=O)c4cc[nH]c4n3)c(OC)c2)C1 (stereo unspecified) | 57.4 |

| SMILES | inhibition [%] |
| --- | --- |
| Cc1ccc(NC(=O)CC2CC2)cc1-c1ccc(C(=O)NCC2CC2)cc1 | -1.55 |
| Cc1ccc(Nc2ccnc(Nc3cccc(C(N)=O)c3)n2)cc1O | 0.42 |
| CN(c1ccc(NC(=O)Nc2ccc(OC(F)(F)F)cc2)cc1)c1ccnc(Nc2cccc(S(N)(=O)=O)c2)n1 | 16.2 |
| CS(=O)(=O)CCNCc1nc(-c2ccc3ncnc(Nc4ccc(OCc5cccc(C(F)(F)F)c5)cc4)c3c2)cs1 | -2.54 |
| Cc1nc(-c2ccccc2)n2nc(NCCCN3CCOCC3)ncc12 | -0.92 |
| CN(C)C(=O)O[C@H]1CN[C@H](C#Cc2cc3ncnc(Nc4ccc(OCc5cccc(F)c5)c(Cl)c4)c3s2)C1 | -1.68 |
| NC(=O)c1sc(-n2cnc3ccccc32)cc1OCc1ccccc1Br | -4.14 |
| COc1cc(/C=N/Nc2ncnc3c2cnn3C(C)C)ccc1O | -0.23 |
| Cc1ccc2c(-c3ccnc(Nc4cccc(C(F)(F)F)c4)n3)c(-c3ccccc3)nn2n1 | -3.9 |
| CC(C)c1ccc2c(c1)NC(=O)/C2=N/Nc1ccc(S(N)(=O)=O)cc1 | 0.13 |
| NS(=O)(=O)c1ccc(NC=C2C(=O)Nc3ccc4ncsc4c32)cc1 | 42.4 |
| CN(C)c1cc2c(Nc3ccc4c(cnn4Cc4ccccc4)c3)ncnc2cn1 | -3.44 |
| Oc1cccc(-c2nc(-c3ccccc3)[nH]c2-c2ccncc2)c1 | -0.19 |
| CCn1c(-c2nonc2N)nc2ccc(F)cc21 | -5.29 |
| CN1CCN(C(=O)c2ccc(NC(=O)Nc3ccc(N(C)c4ccnc(Nc5ccc(CS(C)(=O)=O)cc5)n4)cc3)cc2)CC1 | 11.9 |
| Nc1nccc(-c2c(-c3ccc(F)cc3)nn3cc(C(F)(F)F)ccc23)n1 | 5.17 |

Molecular target: Tyrosine-protein kinase Blk (Homo sapiens) (UniProt P51451);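 also: reported value is the mean percent inhibition of BLK kinase activity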
Sequence (P51451 2-505 limits assumed): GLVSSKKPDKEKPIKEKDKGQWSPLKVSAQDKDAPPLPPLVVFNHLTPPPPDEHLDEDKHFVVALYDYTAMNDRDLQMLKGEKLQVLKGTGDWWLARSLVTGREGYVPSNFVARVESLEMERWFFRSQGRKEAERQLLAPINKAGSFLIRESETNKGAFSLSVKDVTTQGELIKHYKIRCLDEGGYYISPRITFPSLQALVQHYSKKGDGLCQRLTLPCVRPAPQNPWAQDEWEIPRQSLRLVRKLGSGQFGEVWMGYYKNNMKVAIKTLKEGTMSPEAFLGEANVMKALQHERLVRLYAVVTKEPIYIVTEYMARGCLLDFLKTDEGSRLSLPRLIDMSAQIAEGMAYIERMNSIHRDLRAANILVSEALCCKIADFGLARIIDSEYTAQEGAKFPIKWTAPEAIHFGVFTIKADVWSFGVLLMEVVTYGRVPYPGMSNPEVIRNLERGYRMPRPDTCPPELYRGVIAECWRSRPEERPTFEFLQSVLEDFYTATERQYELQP
Details: at 0.1 µM

| SMILES | inhibition [%] |
| --- | --- |
| Nc1ccc(C#Cc2cncnc2Nc2ccc(OCc3cccc(F)c3)c(Cl)c2)cc1 | 2.28 |
| O=S(=O)(CCOCc1ccc(-c2ccc3ncnc(Nc4ccc(OCc5cccc(F)c5)c(Cl)c4)c3c2)o1)c1ccccc1 | -1.07 |
| Nc1nccc(C#Cc2cncnc2Nc2ccc(OCc3cccc(F)c3)c(Cl)c2)n1 | 3.54 |
| ON=C1CCc2cc(-c3nc(C4CCNCC4)[nH]c3-c3ccncc3)ccc21 | 0.32 |
| Cc1cc(O)cc(C)c1/C=C/c1cncc(C(=O)N(C)C)c1 | 2.94 |
| CCn1c(-c2nonc2N)nc2c(C#CC(C)(C)O)nc(OCCNC)cc21 | 1.45 |
| Cc1cc(-c2ccccn2)cc(C)c1/C=C/c1cncc(-c2nn[nH]n2)c1 | 5.71 |
| NS(=O)(=O)c1ccc(-c2cc3ccncc3cc2OCc2ccccc2)cc1 | 2.2 |
| CS(=O)(=O)Nc1cccc(-c2ccc3c(NC(=O)C4CC4)n[nH]c3c2)c1 | 0.09 |
| O=C(Nc1ccc(Oc2ccc3[nH]c(NC(=O)c4ccco4)nc3c2)cc1)Nc1cc(C(F)(F)F)ccc1F | -3.12 |
| COc1ccc2ncnc(Nc3ccc(OCc4ccccc4)cc3)c2c1 | 2.17 |
| COC(=O)c1cncc(/C=C/c2c(C)cc(O)cc2C)c1 | 3.73 |
| Cc1ccc(C(=O)NC2CC2)cc1-c1ccc2[nH]ncc2c1 | -1.8 |
| COc1cc2ncnc(Nc3ccc4c(cnn4Cc4ccccc4)c3)c2cc1OC | 13.9 |
| Cc1ccc2c(c1)/C(=N/Nc1ccc(S(N)(=O)=O)cc1)C(=O)N2 | 0.29 |
| CN(C)CCCn1c(-c2nonc2N)nc2cnccc21 | 1.44 |
| CCCN1CCCC(c2ccc(Nc3nc(Nc4cc(F)ccc4C(N)=O)c4cc[nH]c4n3)c(OC)c2)C1 (stereo unspecified) | 2.11 |

| SMILES | inhibition [%] |
| --- | --- |
| Cc1ccc(NC(=O)CC2CC2)cc1-c1ccc(C(=O)NCC2CC2)cc1 | 2.42 |
| Cc1ccc(Nc2ccnc(Nc3cccc(C(N)=O)c3)n2)cc1O | 11.8 |
| CN(c1ccc(NC(=O)Nc2ccc(OC(F)(F)F)cc2)cc1)c1ccnc(Nc2cccc(S(N)(=O)=O)c2)n1 | 29.4 |
| CS(=O)(=O)CCNCc1nc(-c2ccc3ncnc(Nc4ccc(OCc5cccc(C(F)(F)F)c5)cc4)c3c2)cs1 | 1.22 |
| Cc1nc(-c2ccccc2)n2nc(NCCCN3CCOCC3)ncc12 | 2.04 |
| CN(C)C(=O)O[C@H]1CN[C@H](C#Cc2cc3ncnc(Nc4ccc(OCc5cccc(F)c5)c(Cl)c4)c3s2)C1 | 2.47 |
| NC(=O)c1sc(-n2cnc3ccccc32)cc1OCc1ccccc1Br | 2.16 |
| COc1cc(/C=N/Nc2ncnc3c2cnn3C(C)C)ccc1O | 4.73 |
| Cc1ccc2c(-c3ccnc(Nc4cccc(C(F)(F)F)c4)n3)c(-c3ccccc3)nn2n1 | 12.4 |
| CC(C)c1ccc2c(c1)NC(=O)/C2=N/Nc1ccc(S(N)(=O)=O)cc1 | 1.27 |
| NS(=O)(=O)c1ccc(NC=C2C(=O)Nc3ccc4ncsc4c32)cc1 | 8.34 |
| CN(C)c1cc2c(Nc3ccc4c(cnn4Cc4ccccc4)c3)ncnc2cn1 | 3.2 |
| Oc1cccc(-c2nc(-c3ccccc3)[nH]c2-c2ccncc2)c1 | 2.99 |
| CCn1c(-c2nonc2N)nc2ccc(F)cc21 | 3.96 |
| CN1CCN(C(=O)c2ccc(NC(=O)Nc3ccc(N(C)c4ccnc(Nc5ccc(CS(C)(=O)=O)cc5)n4)cc3)cc2)CC1 | 2.76 |
| Nc1nccc(-c2c(-c3ccc(F)cc3)nn3cc(C(F)(F)F)ccc23)n1 | 0.6 |
